Sampled rows, rich in hits. Any-hit rate of the full collection: about 2.8%.
KDM5B inhibitor – inhibitors of human KDM5B histone demethylase | Q9UGL1 | KDM5B demethylase, FDH-coupled NADH fluorescence (FDH is formaldehyde dehydrogenase) | Potency, µM (titrated, usually from 57.7 µM), hits mostly inhibitors | 220,000 tested, 2.6% active | AID 1347165; active = well fitted inhibition curve with a large enough effect; inconclusive = small, poorly fitted or top-dose-only effect; inactive = no such curve, though single readings can be large or run the other way; note: potency is the fitted concentration of half-maximal effect; 0% is about no effect; nearly all actives have a fitted effect of over 70% in size
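Inhibition is measured as reduced NADH fluorescence generation from FDH coupling to formaldehyde release. Truncated KDM5BΔAP at 200 nM final acts on H3K4me3 peptide (12.5 µM in substrate mix) in pH 7.5 HEPES buffer with Tween-20, 30 min, room temperature.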
IP6K1 inh – IP6K1 kinase inhibition. AID 1645851. Q92551. IP6K1 kinase, ADP-Glo luminescence, 2 h; active compounds read low. 140,000 tested, 0.81% active. activity change, % (series mostly up to about 58 µM); in the data active = activity change below about -25%; note: % is set by controls: 0 for no effect and ±100 for the full control effect
Target sequence (Q92551 whole entry, looked up): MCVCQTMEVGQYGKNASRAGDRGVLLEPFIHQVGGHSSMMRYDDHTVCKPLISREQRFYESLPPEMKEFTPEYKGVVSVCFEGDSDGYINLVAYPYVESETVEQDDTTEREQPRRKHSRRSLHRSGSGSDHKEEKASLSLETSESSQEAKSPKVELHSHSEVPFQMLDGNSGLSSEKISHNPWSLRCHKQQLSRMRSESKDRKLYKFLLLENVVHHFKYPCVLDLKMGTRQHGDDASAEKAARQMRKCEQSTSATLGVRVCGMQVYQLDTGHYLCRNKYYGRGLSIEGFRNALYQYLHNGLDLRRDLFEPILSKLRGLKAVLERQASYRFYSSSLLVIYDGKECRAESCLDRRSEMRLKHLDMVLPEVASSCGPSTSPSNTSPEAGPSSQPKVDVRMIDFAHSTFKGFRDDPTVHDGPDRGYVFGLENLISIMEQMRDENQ
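ADP-Glo luminescence measures ADP made by human IP6K1 during a 2 h RT reaction with ATP/IP6 (mix at 1.3 mM/130 uM); top library doses 57.5 and 19.1 uM final.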
The depositor's hits bear a star; i = inactive; ? = inconclusive; . = no result given.

SMILES	KDM5B inhibitor	IP6K1 inh
CC1=C[C@@H](CNC(=O)c2ccncc2)[C@H](C(C)C)C[C@H]1CC(=O)N1CCOCC1	i	9.0
O=C(Cn1ccn2nc(-c3ccc(F)cc3)c(CO)c2c1=O)Nc1cccc(C(F)(F)F)c1	22.4µM*	2.1
CNC(=O)c1cc(C2CC2)nc2onc(C3CCN(C(=O)c4ccccc4F)C3)c12 (stereo unspecified)	.	-5.9
COc1ccc(C2Cn3nnc(-c4noc(-c5ccc(C)cc5C)n4)c3CO2)cc1 (stereo unspecified)	?	1.8
O=C(NC1CC1)c1cc2c(s1)CCCCC2	i	.
COc1cccc([C@H]2CN(C(=O)c3c(-c4ccccc4)noc3C)C[C@@H]2N)c1	i	14.7
CCOC(=O)C(C)N1CCOc2c(O)cc(-c3cccc(Cl)c3)cc2C1 (stereo unspecified)	i	39.3
Cc1ccc(-c2ccc3nnc(CNC(=O)c4ccc(Cl)cc4)n3n2)cc1	?	-5.7
COc1ccc(CCNC(=O)c2ccc(Cn3ccn4nc5c(c4c3=O)CCCC5)cc2)cc1OC	28.2µM*	3.1
Cc1noc(-c2cccs2)c1C(=O)NC(C)c1ccccc1 (stereo unspecified)	25.1µM*	4.4
CCc1ccc([S+](=O)([O-])c2nnn3c2nc(NCCCOC)c2ccccc23)cc1	89.1µM*	-4.8
O=C(Nc1cccc(Cl)c1Cl)c1cc(S(=O)(=O)N2CCCc3ccccc32)ccc1F	i	-2.0
Cc1ccccc1C(=O)Nc1nc(-c2cc3ccccc3oc2=O)cs1	i	.
COc1cccc(OC)c1C(=O)N1CCN(Cc2cc(=O)oc3cc(C)ccc23)CC1	i	.
CCOc1cc(C=O)ccc1OCc1cccc2ccccc12	i	.
CCc1nnsc1C(=O)N(C)Cc1cccc(Cl)c1	i	.
Cn1cc(C(=O)N2CCC3(CC2)CN(c2ncccn2)CC3CO)cn1 (stereo unspecified)	25.1µM*	5.8
CC(C(=O)N1CCc2onc(-c3cccc4ccccc34)c2C1)n1ccnc1 (stereo unspecified)	?	8.9
O=C(c1ccccc1OCC1CCCN(Cc2c[nH]c3ccccc23)C1)N1CCCCC1 (stereo unspecified)	.	13.9
COc1ccc(C2(C)N(O)C(C)C(c3ccccc3)=[N+]2[O-])cc1 (stereo unspecified)	i	.
CC(=O)N1CCC(COc2ccc3c(cnn3CC[S+](C)(=O)[O-])c2)CC1	i	-2.7
COc1cccc(-c2ccc(C(=O)N3CCC(N[S+](=O)([O-])c4ccc(C)cc4)CC3)cc2)c1	.	-12.4
COC(C(=O)NCc1ccc(C)cc1)(c1ccccc1)c1ccccc1	i	.
CC1(C(=O)NCCc2ccccn2)CCc2cnc(NCc3ccccc3)nc21 (stereo unspecified)	31.6µM*	-9.2
CCc1noc(-c2cccn3c(CNC(=O)c4ccccc4C)nnc23)n1	28.2µM*	3.7
SMILES	KDM5B inhibitor	IP6K1 inh
COC(=O)C1CCN(Cc2nc3c(Br)cc(Br)cc3c(=O)[nH]2)CC1	i	.
C1CCC(c2nc(CCOCC3CCOCC3)no2)NC1 (stereo unspecified)	31.6µM*	11.9
Cc1ccc([S+](=O)([O-])N2CCCC2C(=O)N2CCC(N3Cc4ccccc4C3=O)CC2)cc1 (stereo unspecified)	.	16.8
CCc1noc(-c2cccn3c(CNC(=O)C4CCC4)nnc23)n1	25.1µM*	-2.3
CCCc1nn(-c2ccccc2C)c(OC(C)=O)c1-c1ccc(NC(C)=O)cc1	i	19.1
COc1ccc(-c2cc3nc4c(c(=O)n3[nH]2)CN(C(=O)Cc2ccccc2)CC4)cc1	28.2µM*	5.6
Cc1cc(C(=O)N[C@H]2[C@H](O)[C@H](O)C[C@@H]2c2ccc(N3CCOCC3)nc2)nn1C	31.6µM*	7.1
CCOc1ccc(NC(=O)Cc2c(C(=O)O)n(C)c3ccccc23)cc1	i	.
COc1ccc(-c2cc(C(=O)NCc3cc(C)on3)c3c(c2)N(C)CCO3)cc1OC	35.5µM*	-21.7
COc1cccc(-c2ccc(C(=O)NCCN[S+](=O)([O-])c3ccccc3)cc2)c1	.	-9.0
CN1CCN(CCCNC(=O)c2ccc(N3CC4CC(C3)[C@H]3CCCC(=O)N3C4)nc2)CC1 (stereo partly specified)	i	25.7
COc1ccc(-c2nc3c(C)cccc3cc2CN2CCC[C@H]2CO)cc1OC	25.1µM*	-7.2
CCOC(=O)c1noc2nc(C)nc(Nc3cccc(C(F)(F)F)c3)c12	i	.
O=C(CCC[C@H]1NC[C@@H]2C[C@H]1CN(Cc1ccccc1)C2)NCCc1cccnc1	?	-24.2
CC(C)(C)c1ccc(-c2nc(C3CC(=O)N(c4ccc(F)cc4)C3)no2)cc1 (stereo unspecified)	i	-14.2
CC(=O)NCC1CCCN(Cc2ccc(-c3ccccc3C#N)o2)C1 (stereo unspecified)	28.2µM*	16.8
CCC(=O)N1CCc2c(sc3ncnc(NCc4ccccc4)c23)C1	31.6µM*	3.9
Cc1noc(-c2cccn3c(CNC(=O)c4ccoc4)nnc23)n1	28.2µM*	5.5
COc1cccc(CCC(=O)NCc2nnc3c(-c4nc(C5CC5)no4)cccn23)c1	?	-5.2
Cc1cc(C)cc(C(=O)NCC(c2ccccc2)c2c[nH]c3ccccc23)c1 (stereo unspecified)	i	.
COc1cccc(-c2cc(C(=O)N(C)c3ccccc3)c3cnn(C)c3n2)c1	.	4.6
COc1ccc(NC(=O)N2CCC(N3CC4CC(C3)[C@H]3CCCC(=O)N3C4)CC2)cc1OC (stereo partly specified)	25.1µM*	7.2
Cn1c(C(=O)Nc2ccc(C(N)=O)cc2)cc2ccccc21	i	.
Cc1noc(C)c1Cn1cc2c3c(cccc31)[C@H](CC(C)C)N[C@H](C(=O)NCC1CC1)C2	31.6µM*	-10.0
CCc1cccc(C)c1NS(=O)(=O)c1ccc(-c2coc(C)n2)cc1	i	.
SMILES	KDM5B inhibitor	IP6K1 inh
CN(CC(=O)N1CCn2nc(Cc3ccccc3)cc2C1)Cc1ccncc1	14.1µM*	21.1
COCCn1cnc2ccc(-c3cccc(O)c3)nc2c1=O	i	-1.0
Cc1ccc2c(=O)cc(C(=O)Nc3ccc(S(=O)(=O)N4CCCCC4)cc3)oc2c1C	i	19.6
O=C1c2cccc(O)c2C(=O)c2c(O)cccc21	.	-0.2
COc1ccc(CC(=O)N2CCCN(c3cc(-c4ccc(Cl)cc4)[nH]n3)CC2)cc1	?	-4.5
O=C(NCC1CC1)C1CC1c1ccncc1 (stereo unspecified)	i	.
COCC(C)NC(=O)c1cc2cc(N(C)S(=O)(=O)c3ccc(C)cc3)ccc2s1 (stereo unspecified)	i	.
Cc1ccc(-c2nc(C3CC(=O)N(c4ccc(F)cc4)C3)no2)cc1 (stereo unspecified)	i	-2.2
O=C(Nc1cc(F)cc(F)c1)C1CCN(C(=O)c2ncn3c2COC(c2ccc(F)cc2)C3)CC1 (stereo unspecified)	i	0.2
C=CCN(Cc1cnc(-c2cccc(C)c2)nc1)Cc1ccccn1	22.4µM*	3.4
O=C(C1CCCN1c1nc2ncccc2o1)N1CCN(c2ncccn2)CC1 (stereo unspecified)	14.1µM*	2.0
COc1ccc(CNC(=O)c2ccc(OC(C)=O)cc2)cc1	i	.
O=C(COc1ccccc1)N1CCCC2(C1)Nc1cccnc1NC2=NCc1ccccc1 (stereo unspecified)	?	4.8
COc1ccccc1Nc1ccnc(N2CCCC(C(=O)NC3CCC3)C2)n1 (stereo unspecified)	.	-3.2
COCCN1Cc2ccc(NCc3ccccc3)nc2C(C)(C(=O)NC2COC2)C1 (stereo unspecified)	?	10.9
Cc1ccc(C(=O)NC(Nc2ccccc2F)C(=O)c2ccccc2)cc1 (stereo unspecified)	i	.
COCCn1cc2c3c(cccc31)CN(C(=O)CCc1ccccc1OC)CC2	?	-4.0

Assay outcomes as filed in PubChem.
